Screens deposited in PubChem BioAssay by several laboratories.
ABHD5-PLIN5 inh: ABHD5-PLIN5 interaction inhibitors, primary screen, cell lysate, split luciferase complementation, luminescence | Perilipin-5 (Homo sapiens) + 1-acylglycerol-3-phosphate O-acyltransferase ABHD5 (Homo … | Split G. princeps luciferase complementation, 4 h | inhibition, % at 4 µM | 360,000 tested, 0.78% active | AID 602281, 2012;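 active = inhibition above the mean inhibition across every tested compound plus 3 SD, cut at about 22% in these data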;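 note: 0% = DMSO only wells and the 100% control is not disclosed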
Granule exo inh: LAMP-1 surface exposure blockers, TALL-104 cells – cell-based, flow cytometry, MLPCN library, primary screen | TALL-104 LAMP-1 surface exposure; cells stimulated with thapsigargin and PMA | inhibition, % at 10 µM | 360,000 tested, 0.66% active | AID 651702, 2012;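 active = inhibition above about 55%, limit read from the data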
Rce1 inh: yeast Rce1p protease inhibitors, primary screen, biochemical, fluorescence, cell-free homogeneous. yeast membranes, quenched prenylated peptide cleavage fluorescence. CAAX prenyl protease 2 (Saccharomyces cerevisiae (strain ATCC 204508 / S288c)), Q03530. 290,000 tested, 0.27% active. AID 2563, 2010. calls only;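 active = fall in fluorescence gain of 50% or more versus controls, with final raw signal at or below 3038400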;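 note: plate controls were neutral control wells for no effect and wells lacking membranes for full effect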
Platelet DG rel: inhibitors of platelet dense granule secretion, primary screen, cell-based, MLPCN, human platelets; human platelet-rich plasma, SFLLRN dense granule ATP release, luminescence; inhibition, %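 (compounds screened at 7.5 µM in platelet-rich plasma)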; 300,000 tested, 0.22% active; AID 1663, 2009;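 active = mean replicate score, as percent of positive control, at or above 50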
M18AAP inhibitor: PfM18AAP inhibitors, malaria aminopeptidase, primary screen, biochemical, QFRET, recombinant enzyme. M18 aspartyl aminopeptidase (Plasmodium falciparum 3D7). H-Glu-NHMec fluorogenic cleavage. inhibition, % at 7.35 µM. 290,000 tested, 1.2% active. AID 1822, 2009;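 active = inhibition above the campaign mean inhibition over all tested compounds plus 3 SD, cut at about 28% in these data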;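 note: 0% = plate median of test compound wells and 100% = 2 mM ZnCl2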
An asterisk follows results filed as active. A selection: hits, their analogues and other compounds. The true share with any hit is near 2.6%.

What do the screens show for `Cc1cc(C(=O)N2CCC(C)CC2)on1`?
ABHD5-PLIN5 inh: 0; Granule exo inh: 0; Rce1 inh: inactive; Platelet DG rel: 7; M18AAP inhibitor: -2

Results for CCOC(=O)[C@@H]1[C@H]2COc3ccc(Br)cc3[C@H]2N2C(=O)N(c3ccc(F)cc3)C(=O)[C@]12C ?
ABHD5-PLIN5 inh: -2; Granule exo inh: -3; Rce1 inh: inactive; Platelet DG rel: 5; M18AAP inhibitor: -13

How did O=c1[nH]c(/C=C\c2cccnc2)c([N+](=O)[O-])c(=O)[nH]1 do in these assays?
ABHD5-PLIN5 inh: 5; Granule exo inh: 9; Rce1 inh: inactive; Platelet DG rel: 10; M18AAP inhibitor: 7

How did COc1ccc(NC(=O)C(c2ccncc2)n2c(=O)c(-c3ccco3)nc3ccccc32)cc1 (configuration not stated) do in these assays?
ABHD5-PLIN5 inh: 12; Granule exo inh: 9

What do the screens show for `O=C(NCC1CC1)c1cc(-c2ccccc2)nn1CC1CC(c2cccc([N+](=O)[O-])c2)=NO1` (configuration not stated)?
ABHD5-PLIN5 inh: -5; Granule exo inh: 52; Rce1 inh: active; Platelet DG rel: -3

Results for NS(=O)(=O)c1ccc(NC(=O)COC(=O)CC2Sc3ccccc3NC2=O)cc1 (configuration not stated) ?
ABHD5-PLIN5 inh: 7; Granule exo inh: 12

Results for O=c1c2ccccc2cnn1Cc1n[nH]c(=S)n1-c1cc(Cl)cc(Cl)c1 ?
ABHD5-PLIN5 inh: 9; Granule exo inh: -3; Rce1 inh: inactive; Platelet DG rel: 2; M18AAP inhibitor: 30*

Results for C/C=C(/C)C(=O)O[C@H]1[C@@H](O)c2c(ccc3ccc(=O)oc23)OC1(C)C ?
ABHD5-PLIN5 inh: 3; Granule exo inh: 1; Rce1 inh: active; Platelet DG rel: 2; M18AAP inhibitor: 0

What do the screens show for `C[C@H](NC(=O)[C@@H]1Cc2ccccc2CN1C(=O)OC(C)(C)C)C(=O)NCc1ccco1`?
ABHD5-PLIN5 inh: 22*; Granule exo inh: 0; Rce1 inh: inactive; Platelet DG rel: 5; M18AAP inhibitor: 8

What do the screens show for `Cc1ccc(-c2noc(CN(C(=O)C34CC5CC(CC(C5)C3)C4)C(C)C)n2)cc1`?
ABHD5-PLIN5 inh: 1; Granule exo inh: -2; Rce1 inh: inactive; Platelet DG rel: 9; M18AAP inhibitor: 11

Results for CCOc1cc(CNCCN2CCOCC2)ccc1OCc1ccccc1Cl ?
ABHD5-PLIN5 inh: 6; Granule exo inh: 3; Rce1 inh: inactive; Platelet DG rel: inconclusive; M18AAP inhibitor: -1

Results for COc1ccc(CN(C(=O)c2cc3ccccc3oc2=O)C2CCCCC2)cc1OC ?
ABHD5-PLIN5 inh: 6; Granule exo inh: 5; Rce1 inh: inactive; Platelet DG rel: 1; M18AAP inhibitor: -6

What do the screens show for `CN(C(=O)COC(=O)c1ccccc1C(=O)N1CCN(c2ccccc2)CC1)c1ccccc1`?
ABHD5-PLIN5 inh: -3; Granule exo inh: -3; Rce1 inh: inactive; Platelet DG rel: -6; M18AAP inhibitor: 1

Results for CS(=O)(=O)c1ccc(C(=O)OCc2nnc(-c3ccc(Cl)cc3)o2)cc1[N+](=O)[O-] ?
ABHD5-PLIN5 inh: 12; Granule exo inh: 60*; Rce1 inh: inactive; Platelet DG rel: -5; M18AAP inhibitor: -10

What do the screens show for `COCCn1c(=O)[nH]c2cc(C(=O)NCCN3CCN(c4ccccc4F)CC3)ccc2c1=O`?
ABHD5-PLIN5 inh: -4; Granule exo inh: -3; Rce1 inh: inactive; Platelet DG rel: -1; M18AAP inhibitor: -1

How did CN(C)S(=O)(=O)n1cc(/C=C(\NC(=O)c2ccccc2Cl)C(=O)NCCN2CCOCC2)c2ccccc21 do in these assays?
ABHD5-PLIN5 inh: 1; Granule exo inh: 4; Rce1 inh: inactive; Platelet DG rel: -3; M18AAP inhibitor: 1

How did CCOC(=O)c1c(NC(=O)c2cccc(N3C(=O)CCC3=O)c2)sc(C)c1C do in these assays?
ABHD5-PLIN5 inh: -2; Granule exo inh: 4; Rce1 inh: active; Platelet DG rel: 2; M18AAP inhibitor: 0

What do the screens show for `N=C1/C(=C\c2coc3ccc(O)cc3c2=O)C(=O)N=C2SC=CN12`?
ABHD5-PLIN5 inh: 5; Granule exo inh: 1; Rce1 inh: inactive; Platelet DG rel: 11; M18AAP inhibitor: 49*

How did COc1cccc(N2C(=O)CC(Nc3ccc(N4CCOCC4)cc3)C2=O)c1 (configuration not stated) do in these assays?
ABHD5-PLIN5 inh: -3; Granule exo inh: -1; Rce1 inh: inactive; Platelet DG rel: -7; M18AAP inhibitor: 29*
